Assay results as given in the supplement of paper PMC10646978.
± gives the standard deviation.

Legend:
Conditions in all cases: modulator concentration 10 µM
[1] = test system: RAW-Dual (murine macrophage reporter line); assay: NF-kB reporter (SEAP) activity fold change vs agonist alone; higher = enhanced NF-kB activity
Outline: (§1)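 Compound reached 10 μM final in each well by pin transfer, onto RAW-Dual murine macrophage reporter cells seeded at 50 000 per well in 384-well plates. After 1 hour at 37 °C, the cells were stimulated overnight with a PRR agonist. SEAP in the supernatant was read with QUANTI-Blue at 620 nm absorbance for NF-κB, and Lucia luciferase was read with QUANTI-Luc luminescence for IRF. Each signal was turned into fold change against the mean agonist-only control on the same plate, and two replicate plates were averaged with propagated errors.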

[2] = test system: RAW-Dual (murine macrophage reporter line); assay: IRF reporter (Lucia luciferase) activity fold change vs agonist alone; higher = enhanced IRF activity
Outline: as §1

[3] = test system: RAW-Dual (murine macrophage reporter line); assay: viability score (confluency relative to resting cells, overnight) (fraction); higher = more viable, active = viable (0.7 or more)
Outline: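 RAW-Dual macrophages in 384-well plates were treated overnight with compound at 10 μM final. IncuCyte imaging recorded confluency, and IncuCyte software built two confluency masks across every imaged well. The viability score expresses confluency relative to resting cells and was judged against a cutoff, which a compound met only if both masks exceeded 70% of resting cells.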

[4] = agonist: CpG ODN 1826 0.5 ug/mL

| SMILES | NF-kB reporter [1, 4] | NF-kB reporter ([1]; agonist: LPS 0.1 ug/mL) | NF-kB reporter ([1]; agonist: MPLA […]) | IRF reporter ([2]; agonist: 3'3'-cGAMP 10 ug/mL) | IRF reporter ([2]; agonist: LPS 0.1 ug/mL) | IRF reporter ([2]; agonist: MPLA […]) | viability score [3] |
| --- | --- | --- | --- | --- | --- | --- | --- |
| CCOC(=O)C(C)N(c1ccc(OC)cc1)S(C)(=O)=O (configuration not stated) | 0.99 ± 0.056 | 0.985 ± 0.071 | 0.905 ± 0.053 | 1.07 ± 0.053 | 1.22 ± 0.083 | 1.12 ± 0.27 | 0.977 (active) |
| Cc1cn2nc(C(=O)Nc3ccccc3N3CCN(C)CC3)cc2c(=O)[nH]1 | 0.685 ± 0.035 | 1.08 ± 0.11 | 0.864 ± 0.047 | 1.02 ± 0.052 | 1.26 ± 0.076 | 1.09 ± 0.098 | 0.941 (active) |
| CCCCCCCCCCCC(CC1OC(=O)C1CCCCCC)OC(=O)C(CC(C)C)NC=O (configuration not stated) | 1.55 ± 0.37 | 1.04 ± 0.092 | 0.364 ± 0.07 | 0.475 ± 0.023 | 1.61 ± 0.19 | 0.197 ± 0.065 | 0.943 (active) |
| Cn1c(=O)[nH]c(=O)c2c1nc(N1CCCCC1)n2CCC#N | 1.1 ± 0.07 | 1.09 ± 0.07 | 0.952 ± 0.071 | 0.945 ± 0.033 | 1.33 ± 0.093 | 1.1 ± 0.16 | 1 (active) |
| COC(=O)N[C@H](C(=O)N1CCC[C@H]1c1ncc(-c2ccc(-c3ccc(-c4cnc([C@@H]5CCCN5C(=O)[C@@H](NC(=O)OC)C(C)C)[nH]4)cc3)cc2)[nH]1)C(C)C | 0.724 ± 0.098 | 1.17 ± 0.46 | 1.22 ± 0.074 | 0.757 ± 0.12 | 1.52 ± 0.3 | 4.38 ± 1.3 | 0.987 (active) |
| Clc1cnc(NC2CCN(c3ncnc4c3CCCC4)CC2)nc1 | 0.969 ± 0.043 | 1.08 ± 0.089 | 1.55 ± 0.24 | 0.698 ± 0.032 | 1.16 ± 0.21 | 1.29 ± 0.47 | 0.954 (active) |
| CC1CC(C)CN(C(=O)CSc2nnc(Cc3ccccc3)o2)C1 (configuration not stated) | 0.917 ± 0.048 | 1.06 ± 0.091 | 0.879 ± 0.11 | 1.01 ± 0.071 | 0.944 ± 0.093 | 0.858 ± 0.34 | 0.981 (active) |
| Cc1nc(C(=O)NCC(=O)O)c(O)c2ccc(Oc3ccccc3)cc12 | 0.856 ± 0.12 | 1.05 ± 0.39 | 0.94 ± 0.053 | 0.925 ± 0.04 | 1.09 ± 0.25 | 0.97 ± 0.28 | 0.996 (active) |
| O=C(Nc1cc(C(F)(F)F)cc(C(F)(F)F)c1)c1c(F)cccc1F | 0.953 ± 0.099 | 1.07 ± 0.075 | 0.911 ± 0.069 | 0.987 ± 0.07 | 1.29 ± 0.14 | 1.07 ± 0.072 | 1.01 (active) |
| COc1ccccc1C(=O)Nc1ccc(Nc2ccc(-n3cccn3)nn2)cc1 | 2.27 ± 0.12 | 1.36 ± 0.12 | 1.91 ± 0.092 | 0.334 ± 0.017 | 1.45 ± 0.094 | 1.11 ± 0.1 | 0.721 (active) |
| O=[N+]([O-])c1ccc(-n2cccc2C=NNc2nc(N3CCCCC3)nc(N3CCCCC3)n2)cc1 | 0.994 ± 0.087 | 1.01 ± 0.12 | 0.926 ± 0.054 | 0.907 ± 0.039 | 1.38 ± 0.12 | 1.05 ± 0.1 | 1 (active) |
| NS(=O)(=O)c1ccc(C(=O)O)cc1 | 0.892 ± 0.066 | 0.94 ± 0.096 | 1.06 ± 0.096 | 1.01 ± 0.054 | 1.01 ± 0.18 | 1 ± 0.31 | 0.994 (active) |
| Cc1ccc(C(=O)NC(Oc2ccc3ccccc3c2)C(Br)(Br)Br)cc1 (configuration not stated) | 0.799 ± 0.045 | 1.02 ± 0.092 | 0.86 ± 0.053 | 0.598 ± 0.047 | 1.51 ± 0.12 | 1.27 ± 0.14 | 0.998 (active) |
| O=C1c2ccccc2C(=O)c2c1ccc(O)c2O | 1.03 ± 0.098 | 1.06 ± 0.054 | 1.02 ± 0.027 | 0.948 ± 0.084 | 0.949 ± 0.039 | 0.978 ± 0.076 | 0.999 (active) |
| COc1ccc(C2SCc3cc(C)c(C)cc3CS2)cc1OC | 0.831 ± 0.11 | 0.826 ± 0.069 | 1.1 ± 0.1 | 0.965 ± 0.045 | 1.4 ± 0.087 | 1.64 ± 0.14 | 1.01 (active) |
| CCN(Cc1ccncc1)C(=O)C(CO)c1ccccc1 (configuration not stated) | 0.998 ± 0.087 | 0.997 ± 0.11 | 1.04 ± 0.071 | 0.972 ± 0.076 | 0.954 ± 0.058 | 0.932 ± 0.08 | 1 (active) |
| O=C1CCc2cc(OCCCCc3nnnn3C3CCCCC3)ccc2N1 | 1.52 ± 0.27 | 1.24 ± 0.38 | 1.18 ± 0.2 | 1.01 ± 0.043 | 1.32 ± 0.2 | 1.32 ± 0.12 | 0.991 (active) |
| COc1cc(Nc2ncc(F)c(Nc3ccc4c(n3)N(COP(=O)(O)O)C(=O)C(C)(C)O4)n2)cc(OC)c1OC | 0.724 ± 0.063 | 0.825 ± 0.072 | 1.12 ± 0.1 | 0.869 ± 0.098 | 1.18 ± 0.22 | 1.25 ± 0.35 | 0.931 (active) |
| CCCc1nc(C(C)(C)O)c(C(=O)OCc2oc(=O)oc2C)n1Cc1ccc(-c2ccccc2-c2nnn[nH]2)cc1 [Prestw-1190] | 1.09 ± 0.18 | 1.15 ± 0.2 | 1 ± 0.15 | 0.916 ± 0.036 | 0.987 ± 0.094 | 1.14 ± 0.15 | 1 (active) |
| O=C(Nc1nc(CC(=O)N2CCc3ccccc3C2)cs1)c1ccc(Cl)cc1 | 1.05 ± 0.054 | 1.13 ± 0.09 | 0.845 ± 0.047 | 1.01 ± 0.056 | 1.16 ± 0.11 | 1.21 ± 0.15 | 1.01 (active) |
| CCOC(=O)[C@@H](N)Cc1ccc(-c2cc(O[C@H](c3ccc(Cl)cc3-n3ccc(C)n3)C(F)(F)F)nc(N)n2)cc1.O=C(O)CNC(=O)c1ccccc1 | 0.504 ± 0.06 | 0.512 ± 0.053 | 0.937 ± 0.11 | 0.734 ± 0.043 | 0.787 ± 0.026 | 3.54 ± 0.34 | 0.119 (inactive) |
| CC(C)OCc1ccc(C(=O)Nc2nnc(C(C)C)s2)o1 | 0.988 ± 0.1 | 1 ± 0.079 | 0.961 ± 0.15 | 0.986 ± 0.051 | 1.11 ± 0.068 | 1.05 ± 0.08 | 1.01 (active) |
| COc1ccc(C=NN2CCN(C)CC2)c(OC)c1 | 0.84 ± 0.065 | 0.95 ± 0.047 | 1.04 ± 0.09 | 0.914 ± 0.056 | 1.25 ± 0.08 | 1.33 ± 0.11 | 1.01 (active) |
| FC(F)(F)c1ccc(CN2CCCC(c3nc4ccccc4[nH]3)C2)cc1 (configuration not stated) | 0.701 ± 0.27 | 0.876 ± 0.21 | 0.555 ± 0.2 | 0.693 ± 0.32 | 0.829 ± 0.19 | 0.967 ± 0.23 | 0.903 (active) |
| O=C1OC(CNS(=O)(=O)c2ccccc2Cl)CN1c1ccc(Cl)c(Cl)c1 (configuration not stated) | 1.08 ± 0.078 | 1.22 ± 0.11 | 0.926 ± 0.058 | 1.13 ± 0.06 | 1.11 ± 0.068 | 1.08 ± 0.24 | 1.01 (active) |
| COCCOC(=O)C1=C(C)NC(C)=C(C(=O)OCC=Cc2ccccc2)C1c1cccc([N+](=O)[O-])c1 (configuration not stated) | 0.586 ± 0.052 | 0.539 ± 0.074 | 1.07 ± 0.068 | 0.548 ± 0.035 | 1.06 ± 0.035 | 2.1 ± 0.43 | 0.989 (active) |
